From PubChem BioAssay
Activity calls are given as the source filed them.

How the values were obtained:
[1] = system: PRMT1 (protein arginine N-methyltransferase 1); experiment: PRMT1 binders on small-molecule microarrays, primary screen, biochemical, small-molecule microarray, 635 nm fluorescence (AID 1088); conditions: small-molecule microarray binding, higher = more signal;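 also: binding of Prmt1 protein to compounds spotted on small-molecule microarray slides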
[2] = yeast growth modulation, basal conditions, primary screen, YJM789 clinical isolate, OD600, 24 h (AID 1089);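 also: growth of clinical yeast isolate S. cerevisiae YJM 789 seeded 1000 cells per well; test concentration not given here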; conditions: S. cerevisiae YJM789 growth, higher = more signal, called active from +8 up or from −8 down
[3] = fission yeast growth modulation, primary screen, strain 972, OD600, 24 h, no modulator (AID 1090);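 also: basal condition with compound alone and no growth modifier present; test concentration not given here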; conditions: S. pombe 972 growth, higher = more signal, called active from +8 up or from −8 down
[4] = S. cerevisiae growth modulation with rapamycin, primary screen, strain BY4716, OD600, 96 h (AID 1091); conditions: higher = more signal, called active from +8 up or from −8 down; also: test concentration not given here
[5] = molecular target: Torsin-1A-interacting protein 2 (Homo sapiens) (UniProt Q8NFQ8); experiment: LULL1 binders on small-molecule microarray, primary screen, cell lysate, human LULL1 lysate, 635/667 nm fluorescence (AID 1092); conditions: hLULL1 lysate binding, 635 nm fluorescence, higher = more signal;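 also: probe is lysate of COS7 cells overexpressing human LULL1; score merges per-feature 667 nm fluorescence with signal-to-noise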
[6] = E. coli growth modulation, two-sided OD650, primary screen, E. coli filamentation project, strain DRC41, 24 h (AID 1093); conditions: OD650, 24 h, higher = more signal, called active from +8 up or from −8 down;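 also: MC1000 strain lacking acrAB efflux and sulA so SOS filamentation is blocked; test concentration not given here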
[7] = small-molecule microarray binders of probe aLefty2, primary screen, biochemical, biotinylated probe, 635/667 nm fluorescence (AID 1094); conditions: higher = more signal;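 also: score merges spot fluorescence near 667 nm with spot signal-to-noise ratio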
[8] = system: Noggin (protein binding on small-molecule microarray); experiment: Noggin binders on small-molecule microarray, primary screen, biochemical, 635/667 nm fluorescence (AID 1095); conditions: 635 nm fluorescence, higher = more signal;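 also: score merges 667 nm feature fluorescence with signal to noise over triplicate slides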
[9] = molecular target: Neurogenic locus notch homolog protein 3 (Homo sapiens) (UniProt Q9UM47); experiment: NOTCH3 binders on small-molecule microarray, primary screen, biochemical, 635/667 nm fluorescence (AID 1096); conditions: NOTCH3 binding, 635 nm fluorescence, higher = more signal
[10] = small-molecule microarray binders of probe aEGFR, primary screen, biochemical, biotinylated probe, 635/667 nm fluorescence (AID 1097); conditions: higher = more signal;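 also: probe is a biotinylated anti-EGFR antibody binding compounds printed on slides; score combines fluorescence near 667 nm and signal to noise of each spot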

Chain of Torsin-1A-interacting protein 2 (Homo sapiens) (Q8NFQ8 whole entry, looked up): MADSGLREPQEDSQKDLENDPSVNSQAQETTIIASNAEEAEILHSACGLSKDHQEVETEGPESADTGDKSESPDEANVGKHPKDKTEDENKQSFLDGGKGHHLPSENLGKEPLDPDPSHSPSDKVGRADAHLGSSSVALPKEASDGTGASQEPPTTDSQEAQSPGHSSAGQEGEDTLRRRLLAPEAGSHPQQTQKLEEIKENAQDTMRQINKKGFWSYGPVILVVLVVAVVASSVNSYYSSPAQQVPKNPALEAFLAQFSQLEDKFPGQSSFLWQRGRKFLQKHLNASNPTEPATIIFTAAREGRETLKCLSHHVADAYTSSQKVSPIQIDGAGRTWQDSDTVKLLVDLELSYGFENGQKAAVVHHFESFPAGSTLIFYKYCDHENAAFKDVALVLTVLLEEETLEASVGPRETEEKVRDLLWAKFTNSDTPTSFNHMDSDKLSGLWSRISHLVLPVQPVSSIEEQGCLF
Chain of Neurogenic locus notch homolog protein 3 (Homo sapiens) (Q9UM47 whole entry, looked up): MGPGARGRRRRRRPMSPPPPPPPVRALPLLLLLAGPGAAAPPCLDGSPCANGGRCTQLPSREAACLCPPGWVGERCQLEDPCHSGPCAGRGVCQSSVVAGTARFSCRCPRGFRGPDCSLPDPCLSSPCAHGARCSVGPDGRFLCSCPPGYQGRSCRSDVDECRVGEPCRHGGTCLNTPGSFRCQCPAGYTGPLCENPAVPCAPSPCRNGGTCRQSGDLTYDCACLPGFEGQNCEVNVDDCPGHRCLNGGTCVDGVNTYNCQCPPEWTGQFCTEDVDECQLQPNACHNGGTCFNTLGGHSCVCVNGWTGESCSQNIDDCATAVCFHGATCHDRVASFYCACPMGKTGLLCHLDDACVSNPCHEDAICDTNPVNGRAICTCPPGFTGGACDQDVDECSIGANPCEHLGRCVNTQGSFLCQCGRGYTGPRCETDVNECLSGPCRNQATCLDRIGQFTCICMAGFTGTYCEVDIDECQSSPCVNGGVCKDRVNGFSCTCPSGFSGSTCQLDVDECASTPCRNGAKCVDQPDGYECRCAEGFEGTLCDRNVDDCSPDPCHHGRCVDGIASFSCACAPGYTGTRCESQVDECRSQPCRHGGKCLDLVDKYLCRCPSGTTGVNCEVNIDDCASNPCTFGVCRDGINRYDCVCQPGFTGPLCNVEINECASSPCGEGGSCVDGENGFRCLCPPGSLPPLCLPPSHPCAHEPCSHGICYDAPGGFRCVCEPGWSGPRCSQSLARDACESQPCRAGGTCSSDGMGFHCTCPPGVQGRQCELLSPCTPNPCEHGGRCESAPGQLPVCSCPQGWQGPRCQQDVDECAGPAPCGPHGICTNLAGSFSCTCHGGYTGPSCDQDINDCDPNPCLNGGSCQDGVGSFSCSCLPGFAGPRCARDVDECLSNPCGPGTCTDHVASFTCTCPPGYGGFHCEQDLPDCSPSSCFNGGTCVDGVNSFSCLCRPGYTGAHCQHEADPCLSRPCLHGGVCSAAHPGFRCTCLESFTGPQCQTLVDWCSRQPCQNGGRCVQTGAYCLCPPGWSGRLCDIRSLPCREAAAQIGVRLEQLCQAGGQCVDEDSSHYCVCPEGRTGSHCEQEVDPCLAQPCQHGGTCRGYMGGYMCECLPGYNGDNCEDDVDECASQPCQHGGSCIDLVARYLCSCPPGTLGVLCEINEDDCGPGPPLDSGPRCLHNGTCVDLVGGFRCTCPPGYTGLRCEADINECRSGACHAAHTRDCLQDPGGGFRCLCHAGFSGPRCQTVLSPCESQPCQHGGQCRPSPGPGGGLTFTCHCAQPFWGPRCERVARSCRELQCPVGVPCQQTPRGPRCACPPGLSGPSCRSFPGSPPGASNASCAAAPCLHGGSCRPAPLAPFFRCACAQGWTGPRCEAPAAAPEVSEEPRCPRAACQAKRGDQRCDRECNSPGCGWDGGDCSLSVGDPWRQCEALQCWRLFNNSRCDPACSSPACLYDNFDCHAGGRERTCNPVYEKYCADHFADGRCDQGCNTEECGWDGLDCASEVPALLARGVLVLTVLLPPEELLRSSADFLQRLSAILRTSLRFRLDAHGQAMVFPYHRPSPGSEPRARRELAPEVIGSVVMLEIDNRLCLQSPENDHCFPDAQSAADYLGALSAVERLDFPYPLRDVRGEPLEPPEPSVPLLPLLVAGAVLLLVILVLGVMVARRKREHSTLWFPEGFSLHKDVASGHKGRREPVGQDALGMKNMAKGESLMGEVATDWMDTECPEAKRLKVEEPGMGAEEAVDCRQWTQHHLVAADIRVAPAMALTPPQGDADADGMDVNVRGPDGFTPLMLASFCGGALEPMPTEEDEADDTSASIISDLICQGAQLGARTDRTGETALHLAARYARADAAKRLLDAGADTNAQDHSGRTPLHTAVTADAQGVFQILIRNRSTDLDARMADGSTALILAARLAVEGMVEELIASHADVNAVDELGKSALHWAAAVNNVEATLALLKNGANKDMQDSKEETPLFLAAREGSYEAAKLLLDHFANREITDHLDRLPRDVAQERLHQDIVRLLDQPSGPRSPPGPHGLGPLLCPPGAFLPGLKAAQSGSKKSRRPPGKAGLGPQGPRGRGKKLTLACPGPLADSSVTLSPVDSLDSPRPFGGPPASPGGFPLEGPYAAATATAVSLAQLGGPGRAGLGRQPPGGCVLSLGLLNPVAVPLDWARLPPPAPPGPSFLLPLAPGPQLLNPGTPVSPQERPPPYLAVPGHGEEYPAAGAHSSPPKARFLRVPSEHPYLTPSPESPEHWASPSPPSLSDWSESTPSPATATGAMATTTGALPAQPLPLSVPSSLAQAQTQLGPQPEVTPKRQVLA

SMILES	composite z-score [1]	z-score [2]	z-score [3]	z-score [4]	composite z-score [5]	z-score [6]	composite z-score [7]	composite z-score [8]	composite z-score [9]	composite z-score [10]
C[C@H]1NC(=O)[C@@]23C(=O)N[C@@H](Cc4ccccc4)C2[C@H](C)[C@@]2(C)O[C@H]2C3/C=C/C/C=C\CNC(=O)[C@@H]2CCCN2C1=O (stereo not given in full)	-0.0905	-0.185 (inactive)	-0.769 (inactive)	-1.52 (inactive)	0.697	0.1 (inactive)	-0.166	1.15	1.01	-0.139
CO[C@H]1O[C@H](CO)[C@@H](OC(=O)Nc2ccc(C(F)(F)F)cc2)[C@H](OC(=O)Nc2ccc3c(c2)OCO3)[C@@H]1OC(=O)Nc1ccc2c(c1)OCO2	1.54	2.76 (inactive)	0.942 (inactive)	10 (active)	3.11	2.24 (inactive)	-0.0021	0.476	1.08	0.0869
COc1ccc(CCNC(=O)[C@@H]2c3ccccc3C(=O)N(Cc3ccccc3Cl)[C@H]2c2ccc(CO)cc2)cc1	0.533	-0.874 (inactive)	-0.96 (inactive)	0.35 (inactive)	1.65	-0.139 (inactive)	-0.0299	-0.215	0.124	0.0121
C=CCN1C(=O)[C@]2(O[C@H](CCn3cc([C@H](O)c4ccccc4)nn3)[C@@H]([Si](C)(C)c3ccc(OC)cc3)[C@@H]2C)c2ccccc21	0.267	-1.25 (inactive)	0.0123 (inactive)	-0.198 (inactive)	0.41	-0.68 (inactive)	-0.113	-0.308	0.183	-0.145
COCCOC(=O)N1C(=O)[C@@]2(c3cc(C#CCNC(N)=O)ccc31)[C@H](C(=O)N1CCN(c3ncccn3)CC1)[C@H]1C(=O)O[C@H](c3ccccc3)[C@H](c3ccccc3)N1[C@@H]2c1ccc(OCCO)cc1	1.57	1.51 (inactive)	0.383 (inactive)	4.36 (inactive)	2.34	-0.351 (inactive)	0.0158	0.707	1.1	-0.0271
COC(=O)[C@@]1(Cc2ccc(F)cc2)[C@H]2c3cc(C(=O)N(C)C)n(Cc4cc(F)c(F)c(F)c4)c3C[C@H]2CN1C(=O)c1ccccc1	-0.0972	0.0065 (inactive)	1.72 (inactive)	2.54 (inactive)	3.07	-0.535 (inactive)	0.376	-0.592	1.03	0.487
CCCC[C@H]1OB(O)C[C@H]2C1=C(COC)C[C@H]1C(=O)N(C)C(=O)[C@H]12	-0.15	-0.937 (inactive)	-0.775 (inactive)	-0.635 (inactive)	0.0079	-0.908 (inactive)	-0.157	1.08	0.769	-0.139
N#Cc1ccc(NN2C(C(O)C(c3ccccc3)c3ccccc3)C=CC3C(=O)N(c4ccccc4)C(=O)C32)cc1 (stereo not given)	1.07	0.43 (inactive)	1.25 (inactive)	5.53 (inactive)	3.58	-0.0873 (inactive)	0.167	0.297	1.01	0.0981
CC(=O)NCCCC[C@@H]1NC(=O)[C@@H]2C[C@H](C(=O)NCCCCCNC(=O)CS)[C@H](c3cccc(OCCO)c3)N2C1=O	1.18	-3.39 (inactive)	-0.0277 (inactive)	-2.5 (inactive)	-0.0484	1.16 (inactive)	-0.141	1.55	0.486	-0.0808
[N-]=[N+]=NCc1ccccc1C[C@]1(C(N)=O)COC(c2ccc(OCCCO)cc2)=N1	0.945	-4.72 (inactive)	-1.09 (inactive)	-1.19 (inactive)	3.1	1.95 (inactive)	0.0567	-0.572	0.31	0.0641
CCCc1cc2c(n1Cc1cc(F)cc(F)c1)C(C)C1CN(C(=O)c3ccccc3)C(C)(C(=O)OC)C21 (stereo not given)	0.497	0.149 (inactive)	0.744 (inactive)	0.734 (inactive)	3.11	-0.738 (inactive)	1.02	-0.266	1.03	0.249
COC(=O)[C@@]1(Cc2ccc(OC)cc2)[C@H]2c3cc(C(=O)N4CCCC4)n(CCN4CNCC4=O)c3C[C@H]2CN1C(=O)c1ccccc1	-0.871	0.503 (inactive)	0.706 (inactive)	0.429 (inactive)	3.77	-0.977 (inactive)	1.42	-0.364	0.293	1.15
CC1(C)[C@@H]2CC(C(O)C3C=CC4C(=O)N(Cc5ccccc5)C(=O)C4N3n3cnnc3)=C[C@H]1C2 (stereo not given in full)	1.29	0.0365 (inactive)	1.57 (inactive)	1.38 (inactive)	3.12	-0.117 (inactive)	0.104	0.458	0.791	0.0564
CC(C)C(=C=CC[C@@H](O)c1ccc(OCCO)cc1)C[C@@H](O)COCc1ccccc1	1.54	-1.06 (inactive)	-1.09 (inactive)	-0.418 (inactive)	1.93	1.14 (inactive)	-0.192	1.65	0.652	-0.135
CO[C@H]1O[C@H](CO)[C@@H](OC(=O)Nc2ccccc2)[C@H](OC(=O)Nc2ccccc2)[C@@H]1OC(=O)Nc1ccccc1	1.53	1.24 (inactive)	0.975 (inactive)	3.37 (inactive)	3.66	-0.0493 (inactive)	0.232	1.38	1.06	0.138
COc1ccccc1CN1C(=O)c2ccccc2[C@@H](C(=O)NC2CC2)[C@@H]1c1ccc(CO)cc1	1.54	0.827 (inactive)	-0.392 (inactive)	0.344 (inactive)	2.28	0.772 (inactive)	0.488	1.47	1.06	0.194
COc1ccccc1CN1C(=O)c2ccccc2[C@@]2(Cc3ccccc3N(CC(C)C)C2=O)[C@@H]1c1ccc(CO)cc1	0.545	-0.928 (inactive)	0.189 (inactive)	-1.03 (inactive)	-0.359	-0.0514 (inactive)	-0.122	-0.19	-0.285	-0.127
CCCC[C@@H]1C[C@H]1[C@@H](NC(=O)c1ccco1)c1ccc(-c2ccccc2)cc1	1.11	0.186 (inactive)	0.316 (inactive)	0.569 (inactive)	-0.397	-1.45 (inactive)	0.0682	0.61	0.234	0.0258
CN1C(=O)C2C=CC(C(O)c3ccccc3)N(N(c3ccccc3)c3ccccc3)C2C1=O (stereo not given)	-0.124	0.0175 (inactive)	0.808 (inactive)	0.495 (inactive)	0.317	-0.642 (inactive)	0.603	0.141	0.422	-0.0668
C=CC[C@]1(C(=O)NCCCOC)N=C(c2ccc(OCCCO)cc2)O[C@H]1c1ccccc1CN=[N+]=[N-]	1.13	-1.5 (inactive)	0.998 (inactive)	-1.71 (inactive)	3.15	-0.483 (inactive)	0.248	0.102	0.854	0.286
CC(C)C[C@@H]1NC(=O)[C@@H]2C[C@H](C(=O)NCc3ccc(F)cc3)[C@H](c3cccc(OCCO)c3)N2C1=O	1.38	-1.84 (inactive)	-0.161 (inactive)	-0.425 (inactive)	2.14	1.64 (inactive)	-0.0674	0.572	0.552	-0.147
CCN(CC)c1ccc(N2CC=CC34O[C@@H]5C=CCCOC(=O)C5[C@H]3C(=O)N(CCCCCCO)[C@@H]4C2=O)cc1 (stereo not given in full)	-0.171	-2.16 (inactive)	-0.431 (inactive)	-1.74 (inactive)	2.94	2.49 (inactive)	-0.192	-0.612	-0.619	-0.0493
C=CCNC(=O)[C@@H]1[C@H]2C(=O)O[C@H](c3ccccc3)[C@H](c3ccccc3)N2[C@H](c2ccc(OCCO)cc2)[C@@]12C(=O)Nc1ccc(C#CCC(C(=O)OC)C(=O)OC)cc12	1.53	1.87 (inactive)	2.03 (inactive)	3.83 (inactive)	3.04	1.92 (inactive)	0.0869	1.31	0.981	-0.0466
CCOC(=O)C[C@H]1[C@H](OC(=O)c2cc3ccccc3oc2=O)[C@@H](NC(=O)c2ccccc2)c2cc(OCCCO)ccc2N1C(=O)c1ccc2ccccc2n1	0.258	0.157 (inactive)	-0.12 (inactive)	0.0284 (inactive)	0.852	0.368 (inactive)	-0.193	0.918	0.662	-0.0828
NC(=O)NCC#Cc1ccc2c(c1)[C@]1(C(=O)N2)[C@H](C(=O)Nc2nc3ccccc3s2)[C@H]2C(=O)O[C@H](c3ccccc3)[C@H](c3ccccc3)N2[C@@H]1c1ccccc1OCCO	1.54	1.17 (inactive)	1.33 (inactive)	3.48 (inactive)	3.85	1.5 (inactive)	-0.351	1.61	1.06	0.506
CCCCCCc1nc(-c2ccc(OC)nc2)cc2c1[Si](C(C)C)(C(C)C)O[C@H]2c1ccccc1	0.608	0.493 (inactive)	0.993 (inactive)	-0.226 (inactive)	-0.4	-0.995 (inactive)	-0.203	0.75	0.783	-0.0674
CC(C)C(=C=CC[C@@H](O)c1ccc(OCCO)cc1)C[C@@H](O)c1ccccn1	1.19	-1 (inactive)	-0.141 (inactive)	-0.347 (inactive)	-0.27	-0.162 (inactive)	-0.235	1.08	0.813	-0.133
C=CCOC(=O)[C@@H]1[C@H]2C(=O)O[C@H](c3ccccc3)[C@H](c3ccccc3)N2[C@H](c2ccc(OCCOC(=O)[C@@H]3C[C@@H]4C(=O)NCC(=O)N4[C@@H]3c3ccc(O)cc3)cc2)[C@@]12C(=O)Nc1ccc(I)cc12	1.55	0.218 (inactive)	0.985 (inactive)	2.85 (inactive)	2.54	0.5 (inactive)	-0.171	1.58	0.859	-0.154
